Drawing on PubChem BioAssay AID651551 (Sanford-Burnham Center for Chemical Genomics, 2012), this text covers inhibition % (higher = more inhibition) for 17 molecules.

The assay addresses PEG-3 (UniProt Q6IN02). Nature of the assay: GAPDH versus PEG-3 reporter suppression – cell-based, luminescence, counter-screen for PEG-3 promoter inhibitor project, SAR follow-up (AID 651551). The settings on record: HeLa PEG-Prom / GAPDH luciferase reporter, 6 or 24 h, run 1, 6 h; at 99 µM (top of the series). On the technique in general: Counterscreens check selectivity or assay interference.

In the case of `Cc1cc(NC(=O)c2ccccc2)n(-c2nc3ccccc3[nH]2)n1`, the inhibition % (higher = more inhibition) turned out to be 14.9%.
Turning to `Cc1cc(NC(=O)c2cccc(C)c2C)n(-c2nc3ccccc3[nH]2)n1`, the inhibition % (higher = more inhibition) is 20.4%.
For the molecule `COc1ccc(Cl)cc1Nc1nc(-c2sc(NC(=O)c3ccccc3)nc2C)cs1`, the inhibition % (higher = more inhibition) came to 49.3%.
`COCCCNC(=O)c1ccc(Cn2c(=O)c3ccccc3n(Cc3ccccc3C#N)c2=O)cc1`: the inhibition % (higher = more inhibition) came out at 43.4%.
With `Cc1cc(NC(=O)c2ccccc2)n(-c2nc3ccccc3n2C)n1` the figure was 48.1%; with `CCCn1nc(C(=O)Nc2nc(-c3ccccn3)cs2)c2ccccc2c1=O`, 25.9%; with `Cc1nc(NC(=O)c2ccccc2)sc1-c1csc(Nc2cccc(Cl)c2C)n1`, 37.4%.
For the molecule `COc1ccc(-n2nc(C(=O)NCC(=O)Nc3ccc(OC)c(OC)c3)c3ccccc3c2=O)cc1`, the inhibition % (higher = more inhibition) is 23.9%.
On to `O=C(Nc1nc2ccccc2s1)c1nn(-c2ccccc2)c(=O)c2ccccc12`, for which the inhibition % (higher = more inhibition) is -4.43%.
Regarding `CCCn1nc(C(=O)Nc2nc(-c3ccncc3)cs2)c2ccccc2c1=O`, the inhibition % (higher = more inhibition) is 19.5%.
In the case of `Cc1nc(NC(=O)c2ccccc2)sc1-c1csc(Nc2ccccc2)n1`, the inhibition % (higher = more inhibition) is 23.9%.
For the molecule `Cc1nc(NC(=O)c2ccccc2)sc1-c1csc(Nc2ccccc2Cl)n1`, the inhibition % (higher = more inhibition) was -1.45%.
`COc1ccc(-n2nc(C(=O)NCC(=O)Nc3cc(OC)c(OC)c(OC)c3)c3ccccc3c2=O)cc1OC`: the inhibition % (higher = more inhibition) was 6.02%.
As for `O=C(Nc1nccs1)c1nn(-c2ccccc2)c(=O)c2ccccc12`, the inhibition % (higher = more inhibition) is 37.4%.
Turning to `COc1ccccc1Nc1nc(-c2sc(NC(=O)c3ccco3)nc2C)cs1`, the inhibition % (higher = more inhibition) was determined as 12%.
For `CCn1nc(C(=O)Nc2nc(-c3ccccn3)cs2)c2ccccc2c1=O`, the inhibition % (higher = more inhibition) was determined as 26.9%.
As to `CCn1cc(C(=O)NCc2ccco2)c(=O)c2cc(S(=O)(=O)N3CCCC3)ccc21`, the inhibition % (higher = more inhibition) stood at 19.5%.
